Test results taken from PubChem BioAssay (NCI).
About 83,000 compounds went through this panel and 20% of them were active in at least one assay; those are over-represented in the sample as a whole.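 The test compound was applied at a single concentration to cells in 96-well plates for 48 hours, and percent growth was recorded.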 Values without a mark were called inactive. Active and inactive are the calls of the source. How the source made its calls: active means growth percent below 10; inactive means the rest.

What follows are compounds tested on HL-60(TB) leukemia (assay: NCI-60 one-dose screen, 48 h (100 = growth as untreated, 0 = no growth, -100 = all killed)). Conditions: 10 µM unless noted.

| SMILES | growth |
| --- | --- |
| CCOc1cccc(/C=N/NC(=O)C(=O)Nc2cccc(C(F)(F)F)c2)c1O | 11.2% |
| CC(=O)NCCN | 103% |
| O=C1/C=C/[C@@H](O)[C@@H]2C[C@@H](O)C[C@H]2/C=C/CCC[C@H]([C@@H](O)CO)O1 | 101% |
| O=C(CS)Nc1ccc2ccccc2c1 | 120% |
| CCCn1cc(/C=N\N=C2\C(=O)Nc3ccc(C)cc32)c2ccccc21 | -22.6% (active) |
| O=S(=O)(NCCNc1nccc(-c2c(-c3ccccc3)nc3sccn23)n1)c1ccc(O)cc1 | 68% |
| COc1ccc(-c2nc3c(N)c(CO)cnc3s2)cc1 | 80.5% |
| CCOC(=O)c1ccc(NC(=O)N2CC(C)OC(C)C2)cc1 (stereo not given) | 92.8% |
| c1ccn2nnnc2c1 | 116% |
| CC[C@]12C=CCN3CC[C@@]4(c5cc([C@H]6CCC(=O)N6)c(OC)cc5N(C)[C@H]4[C@@](O)(C(=O)OC)[C@@H]1OC(C)=O)[C@@H]32 | 109% [2.5 µM] |
| Cc1ccc(Nc2nc(-c3ccc(F)cc3)c(C#N)c(=O)n2C)cc1 | 90.1% |
| COc1ccccc1N1CCN(CCn2c(=O)c3c(c4ccccc4n3C)n(C)c2=O)CC1 | 109% |
| OC(CBr)CCBr (stereo not given) | 103% |
| O=C(Nc1ccc(Br)cc1)c1ccc(Cl)c(Cl)c1 | 19.4% |
| Cc1ccc(-c2csc(NC(=O)N3CCN(c4cc5c(cc4F)c(=O)c(C(=O)O)cn5C4CC4)CC3)n2)cc1 | -15.5% (active) |
| CCCOC(=O)c1c(C)n(C)c2scc[n+]12 | 92.6% |
| Cc1cccc(C(=O)O)n1 | 78.1% |
| COc1ccc(Nc2ncnc3c2c(SC)nn3-c2ccccc2)cc1 | 90.5% |
| CCc1ccc(Nc2cc(C)c3ccc(O)cc3n2)cc1 | 33.9% |
| O=C1c2ccccc2-c2ccccc2C1(Cl)Cl | -39.6% (active) |

| SMILES | growth |
| --- | --- |
| C=C(C)[C@@H]1CC[C@]2(C)[C@H](C(=O)C=C3[C@@H]4C[C@](C)(C(=O)N5CCN(C)CC5)CC[C@]4(C)CC[C@]32C)[C@@]1(C)CCC#N | -22% [100 µM] (active) |
| CCOC(=O)c1c(-c2ccc(C)cc2)c(C#N)c(=O)n(-c2cccc(C(F)(F)F)c2)c1N | 102% |
| C/C(=N\OC(=O)Nc1ccccc1)c1ccccc1 | 119% |
| COc1cc2cc(NCc3cccc(Cl)c3)nc(C)c2cc1OC | 14.5% |
| CC1CC(C(C)(C)C)C(=O)C(C(C)(C)C)C1 (stereo not given) | 107% |
| CC1CC(O)CC(C)(C)C1.CC1CC(O)CC(C)(C)C1.CC1CC(O)CC(C)(C)C1.CC1CC(O)CC(C)(C)C1.[Ti] (stereo not given) | 104% |
| COc1c2c(cc3c1C(=O)N[C@@H]1[C@@H](O)[C@@H](O)[C@H](O)C[C@@H]31)OCCO2 | 95.4% |
| COC(=O)/C=C1/CCCCC1(C)C(=O)OC (stereo not given) | 102% |
| CCCCCCN(CCCCCC)CC(O)c1cccc2ccc(Cl)cc12 (stereo not given) | 69.5% |
| COc1ccc(Oc2nc(NC3CCCC3)nc(Sc3ccc(OC)cc3)n2)cc1 | 48.3% |
| O=C(Nc1cccc(Cl)c1)Nc1nccs1 | 88.7% |
| Nc1nc(N(Cc2ccccc2)c2ccccc2)c2cn[nH]c2n1 | 32.8% |
| O=c1oc2ccc(Cl)cc2c(=O)n1-c1ccc(I)cc1F | -46.3% (active) |
| CON1C(=O)CC[C@]2(C)[C@H]3CC[C@@H]4C([C@@]5(C)CCC(=O)O5)CC[C@@]4(C)[C@]3(C)CC[C@H]2C1(C)C (stereo not given in full) | 100% |
| N#C/C(=N\Nc1ccccc1)C(=O)Nc1cc(-c2ccccc2)nn1-c1ccccc1 | 35.4% |
| O=C(c1ccccc1)N1N=C(c2ccc(-n3ccc(C(F)(F)F)n3)c(F)c2)CC1c1ccc[nH]1 (stereo not given) | 101% |
| CCOC(=O)C(Cc1ccc(OC)cc1)C(=O)OCC | 3.77% (active) |
| O=C(CN1CCN(c2ccccc2)CC1)N1CCN(c2nnc(-c3ccc(Cl)cc3)c(-c3ccc(Cl)cc3)n2)CC1 | -40.7% (active) |
| COc1cccc(-c2nn(-c3ccccc3)cc2-c2ccnc(NCCNS(=O)(=O)c3ccccc3)c2)c1 | 8.92% (active) |
| CCN(C(=O)N1CCN(c2cc3c(cc2F)c(=O)c(C(=O)O)cn3C2CC2)CC1)c1nc(-c2ccccc2)cs1 | -34% (active) |
